What all share (experiment): DAPPL (digital affinity profiling via proximity ligation, sequencing); 10 mM Tris-HCl pH 7.5, 50 mM NaCl, 1 mM DTT, 4% glycerol, room temperature, 30 min; GST-TFs on glutathione beads, 16-mer random dsDNA library, 0.1% formaldehyde crosslink after washing; high values mean tight binding
Assay [1] concerns the target T1, FEV (Homo sapiens, UniProt Q99581 1-238).
T1 sequence: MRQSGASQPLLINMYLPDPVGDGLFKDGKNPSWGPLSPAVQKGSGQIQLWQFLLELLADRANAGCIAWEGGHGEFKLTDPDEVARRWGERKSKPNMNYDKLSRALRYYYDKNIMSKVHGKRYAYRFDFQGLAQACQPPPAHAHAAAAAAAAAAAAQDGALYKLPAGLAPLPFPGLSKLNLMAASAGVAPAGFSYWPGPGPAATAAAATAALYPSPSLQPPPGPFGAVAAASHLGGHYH
Conditions: protein: recombinant; tags: N-terminal GST; dsDNA, one strand shown. The method in brief: (§1)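 Human transcription factors were made in yeast as GST fusions, captured on glutathione beads and barcoded with DNA. With a tag-only sample included, the pool was incubated with 200 nmole of a random double-stranded 16-mer DNA library in Tris/NaCl/DTT/glycerol buffer at room temperature for 30 min, then crosslinked with 0.1% formaldehyde after washing, ligated by proximity, amplified and sequenced. For binding signal, each hexamer's read frequency for a factor is divided by its frequency for the tag-only sample.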

Assay [2] deals with ETV5 (Homo sapiens, UniProt P41161 1-510). As to conditions: protein: recombinant; tags: N-terminal GST; dsDNA, one strand shown. The method in brief:
as §1

Assay [3] addresses HSF1 (Homo sapiens, UniProt Q00613 1-529). As to conditions: protein: recombinant; tags: N-terminal GST; chain copies: 3; dsDNA, one strand shown. An outline of the steps: as §1
The target in assay [4] is T2, SPIC (Homo sapiens, UniProt Q8N5J4 1-248).
T2 sequence: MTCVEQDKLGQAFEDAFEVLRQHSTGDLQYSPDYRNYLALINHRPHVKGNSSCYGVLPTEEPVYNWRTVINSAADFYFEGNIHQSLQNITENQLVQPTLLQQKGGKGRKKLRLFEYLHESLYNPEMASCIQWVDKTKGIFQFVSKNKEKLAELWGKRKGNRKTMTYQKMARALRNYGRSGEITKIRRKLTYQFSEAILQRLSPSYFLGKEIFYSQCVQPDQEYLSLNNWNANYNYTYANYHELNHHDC
As to conditions: protein: recombinant; tags: N-terminal GST; dsDNA, one strand shown. An outline of the steps: as §1

The target in assay [5] is ELF4 (Homo sapiens, UniProt Q99607 1-663). Conditions: protein: recombinant; tags: N-terminal GST; dsDNA, one strand shown. An outline of the steps:
as §1

Assay [6] deals with T3, ELK4 (Homo sapiens, UniProt P28324-2 1-405).
T3 sequence: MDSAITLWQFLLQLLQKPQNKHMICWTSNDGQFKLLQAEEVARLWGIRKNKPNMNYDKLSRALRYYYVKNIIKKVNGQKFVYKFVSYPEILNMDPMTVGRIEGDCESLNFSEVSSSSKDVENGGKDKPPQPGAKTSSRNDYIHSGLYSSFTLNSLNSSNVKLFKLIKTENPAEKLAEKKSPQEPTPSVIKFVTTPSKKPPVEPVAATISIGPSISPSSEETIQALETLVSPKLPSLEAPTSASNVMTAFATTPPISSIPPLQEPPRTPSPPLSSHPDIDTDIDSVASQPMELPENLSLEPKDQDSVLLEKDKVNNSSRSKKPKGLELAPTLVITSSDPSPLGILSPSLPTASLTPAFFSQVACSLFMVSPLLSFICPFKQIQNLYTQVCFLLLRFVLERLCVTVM
Conditions: protein: recombinant; tags: N-terminal GST; dsDNA, one strand shown. An outline of the steps: as §1

Assay [7] deals with T4, ETV2 (Homo sapiens, UniProt O00321 1-342).
T4 sequence: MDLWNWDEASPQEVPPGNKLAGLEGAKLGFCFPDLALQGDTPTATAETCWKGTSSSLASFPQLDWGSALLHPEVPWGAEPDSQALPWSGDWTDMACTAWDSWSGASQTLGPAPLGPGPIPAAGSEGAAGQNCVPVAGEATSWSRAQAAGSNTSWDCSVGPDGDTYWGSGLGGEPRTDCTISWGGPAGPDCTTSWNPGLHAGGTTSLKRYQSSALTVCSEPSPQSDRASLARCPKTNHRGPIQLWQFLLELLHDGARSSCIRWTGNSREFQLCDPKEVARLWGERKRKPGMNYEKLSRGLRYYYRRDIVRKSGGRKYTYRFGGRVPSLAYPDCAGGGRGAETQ
As to conditions: protein: recombinant; tags: N-terminal GST; dsDNA, one strand shown. An outline of the steps: as §1

In assay [8] the target is T5, ELF3 (Homo sapiens, UniProt P78545 1-371).
T5 sequence: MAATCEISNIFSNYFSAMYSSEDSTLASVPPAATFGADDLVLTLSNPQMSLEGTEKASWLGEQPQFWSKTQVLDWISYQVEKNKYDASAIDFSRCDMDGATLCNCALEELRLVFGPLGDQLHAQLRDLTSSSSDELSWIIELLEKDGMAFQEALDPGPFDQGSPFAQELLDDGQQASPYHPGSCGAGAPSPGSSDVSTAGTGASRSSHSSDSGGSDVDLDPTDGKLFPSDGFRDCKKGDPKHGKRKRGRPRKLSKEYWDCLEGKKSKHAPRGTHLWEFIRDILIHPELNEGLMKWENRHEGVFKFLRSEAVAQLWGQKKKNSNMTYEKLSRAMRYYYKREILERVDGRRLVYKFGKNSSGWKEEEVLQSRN
As to conditions: protein: recombinant; tags: N-terminal GST; dsDNA, one strand shown. The method in brief:
as §1

The target in assay [9] is CRX (Homo sapiens, UniProt O43186 1-299). As to conditions: protein: recombinant; tags: N-terminal GST; dsDNA, one strand shown. The method in brief: as §1
Assay [10] deals with ETV1 (Homo sapiens, UniProt P50549 1-477). Conditions: protein: recombinant; tags: N-terminal GST; dsDNA, one strand shown. The method in brief:
as §1

Assay [11] addresses T6, ERF (Homo sapiens, UniProt P50548 1-548).
T6 sequence: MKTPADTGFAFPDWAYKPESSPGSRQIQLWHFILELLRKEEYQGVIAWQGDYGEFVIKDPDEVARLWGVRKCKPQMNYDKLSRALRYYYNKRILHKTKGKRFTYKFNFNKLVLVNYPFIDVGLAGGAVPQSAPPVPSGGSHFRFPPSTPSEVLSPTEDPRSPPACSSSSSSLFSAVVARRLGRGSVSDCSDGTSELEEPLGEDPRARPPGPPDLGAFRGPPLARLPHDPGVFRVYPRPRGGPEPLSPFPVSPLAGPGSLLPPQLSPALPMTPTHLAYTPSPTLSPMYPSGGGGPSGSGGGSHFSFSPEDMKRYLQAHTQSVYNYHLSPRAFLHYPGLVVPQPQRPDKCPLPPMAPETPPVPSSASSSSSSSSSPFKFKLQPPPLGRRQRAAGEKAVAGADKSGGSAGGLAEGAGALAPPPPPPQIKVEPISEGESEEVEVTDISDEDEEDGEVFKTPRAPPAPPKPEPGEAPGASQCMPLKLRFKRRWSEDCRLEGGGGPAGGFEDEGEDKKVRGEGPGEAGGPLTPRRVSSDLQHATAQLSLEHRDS
As to conditions: protein: recombinant; tags: N-terminal GST; dsDNA, one strand shown. An outline of the steps: as §1

The target in assay [12] is T7, ETV3L (Homo sapiens, UniProt Q6ZN32 1-361).
T7 sequence: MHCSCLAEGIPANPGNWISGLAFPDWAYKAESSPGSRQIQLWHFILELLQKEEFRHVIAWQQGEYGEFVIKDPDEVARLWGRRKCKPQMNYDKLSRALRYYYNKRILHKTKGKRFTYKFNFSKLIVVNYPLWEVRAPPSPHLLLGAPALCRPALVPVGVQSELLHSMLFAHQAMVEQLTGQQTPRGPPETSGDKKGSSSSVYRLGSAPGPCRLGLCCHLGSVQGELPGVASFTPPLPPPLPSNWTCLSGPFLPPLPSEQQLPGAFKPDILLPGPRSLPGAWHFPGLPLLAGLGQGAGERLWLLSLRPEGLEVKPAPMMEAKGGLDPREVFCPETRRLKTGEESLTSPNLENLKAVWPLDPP
As to conditions: protein: recombinant; tags: N-terminal GST; dsDNA, one strand shown. The method in brief: as §1

The target of assay [13] is T8, ETS2 (Homo sapiens, UniProt P15036 1-469).
T8 sequence: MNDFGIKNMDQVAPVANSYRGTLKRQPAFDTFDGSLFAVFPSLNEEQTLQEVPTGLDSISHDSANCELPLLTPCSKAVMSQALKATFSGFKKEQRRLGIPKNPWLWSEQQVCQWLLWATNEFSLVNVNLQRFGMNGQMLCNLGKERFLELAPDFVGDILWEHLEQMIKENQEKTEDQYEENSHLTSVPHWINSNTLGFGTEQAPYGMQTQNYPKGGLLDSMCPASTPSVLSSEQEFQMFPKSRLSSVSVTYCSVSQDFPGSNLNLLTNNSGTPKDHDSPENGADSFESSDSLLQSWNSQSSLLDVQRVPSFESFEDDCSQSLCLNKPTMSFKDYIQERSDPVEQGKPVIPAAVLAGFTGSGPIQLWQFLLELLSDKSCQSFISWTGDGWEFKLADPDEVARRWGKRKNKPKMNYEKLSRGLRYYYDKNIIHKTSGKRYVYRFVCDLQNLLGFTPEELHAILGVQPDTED
Conditions: protein: recombinant; tags: N-terminal GST; dsDNA, one strand shown. The method in brief:
as §1

Assay [14] deals with T9, SPDEF (Homo sapiens, UniProt O95238 1-335).
T9 sequence: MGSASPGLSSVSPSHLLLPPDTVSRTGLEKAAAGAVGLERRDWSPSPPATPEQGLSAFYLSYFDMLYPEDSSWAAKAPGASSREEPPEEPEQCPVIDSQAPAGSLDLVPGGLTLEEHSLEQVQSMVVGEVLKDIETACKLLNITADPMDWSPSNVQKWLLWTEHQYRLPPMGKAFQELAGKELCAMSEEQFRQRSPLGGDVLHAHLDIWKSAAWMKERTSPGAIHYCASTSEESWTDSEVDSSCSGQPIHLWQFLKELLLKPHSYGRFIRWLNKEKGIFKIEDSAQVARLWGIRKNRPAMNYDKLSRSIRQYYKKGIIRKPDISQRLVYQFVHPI
Conditions: protein: recombinant; tags: N-terminal GST; dsDNA, one strand shown. An outline of the steps:
as §1

Assay [15] concerns the target T10, ETV7 (Homo sapiens, UniProt Q9Y603 1-341).
T10 sequence: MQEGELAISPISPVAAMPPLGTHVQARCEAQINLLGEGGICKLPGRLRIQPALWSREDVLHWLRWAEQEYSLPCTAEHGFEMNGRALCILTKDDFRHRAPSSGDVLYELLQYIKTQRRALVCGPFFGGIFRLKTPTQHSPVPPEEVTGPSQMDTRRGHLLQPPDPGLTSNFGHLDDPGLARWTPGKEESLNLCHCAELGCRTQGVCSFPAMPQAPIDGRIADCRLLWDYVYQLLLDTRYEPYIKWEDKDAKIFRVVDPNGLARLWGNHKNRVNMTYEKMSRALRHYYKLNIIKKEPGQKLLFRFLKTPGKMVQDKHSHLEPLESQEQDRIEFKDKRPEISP
As to conditions: protein: recombinant; tags: N-terminal GST; dsDNA, one strand shown. An outline of the steps:
as §1

The target in assay [16] is T11, ELF5 (Homo sapiens, UniProt Q9UKW6-2 1-255).
T11 sequence: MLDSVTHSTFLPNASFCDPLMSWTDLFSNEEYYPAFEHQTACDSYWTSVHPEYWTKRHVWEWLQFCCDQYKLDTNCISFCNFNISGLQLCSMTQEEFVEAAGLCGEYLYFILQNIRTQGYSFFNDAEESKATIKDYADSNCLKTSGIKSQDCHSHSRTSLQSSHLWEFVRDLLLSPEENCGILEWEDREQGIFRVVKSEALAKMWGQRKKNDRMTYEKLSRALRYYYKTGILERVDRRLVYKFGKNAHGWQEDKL
As to conditions: protein: recombinant; tags: N-terminal GST; dsDNA, one strand shown. The method in brief: as §1

The target of assay [17] is T12, ETV3 (Homo sapiens, UniProt P41162-2 1-143).
T12 sequence: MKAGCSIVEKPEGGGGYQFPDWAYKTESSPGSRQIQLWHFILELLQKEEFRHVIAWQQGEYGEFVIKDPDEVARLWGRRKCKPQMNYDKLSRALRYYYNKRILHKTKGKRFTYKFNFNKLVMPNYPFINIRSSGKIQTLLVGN
Conditions: protein: recombinant; tags: N-terminal GST; dsDNA, one strand shown. An outline of the steps:
as §1

Assay [18] has as its target ETV6 (Homo sapiens, UniProt P41212 1-452). Conditions: protein: recombinant; tags: N-terminal GST; dsDNA, one strand shown. An outline of the steps:
as §1

Sequence of ETV6 (P41212 whole entry): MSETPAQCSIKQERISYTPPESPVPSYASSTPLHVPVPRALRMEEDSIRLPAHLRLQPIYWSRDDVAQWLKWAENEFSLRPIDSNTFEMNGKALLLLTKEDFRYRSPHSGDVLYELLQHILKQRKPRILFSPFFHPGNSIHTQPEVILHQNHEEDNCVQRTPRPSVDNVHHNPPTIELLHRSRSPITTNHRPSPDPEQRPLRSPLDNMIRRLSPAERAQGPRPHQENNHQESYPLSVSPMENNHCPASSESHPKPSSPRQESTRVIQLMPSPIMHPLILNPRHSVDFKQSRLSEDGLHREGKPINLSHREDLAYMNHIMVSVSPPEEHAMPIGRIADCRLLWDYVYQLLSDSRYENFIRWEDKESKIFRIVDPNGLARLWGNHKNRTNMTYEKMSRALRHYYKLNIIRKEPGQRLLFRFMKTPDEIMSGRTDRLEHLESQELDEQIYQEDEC
Sequence of ETV1 (P50549 whole entry): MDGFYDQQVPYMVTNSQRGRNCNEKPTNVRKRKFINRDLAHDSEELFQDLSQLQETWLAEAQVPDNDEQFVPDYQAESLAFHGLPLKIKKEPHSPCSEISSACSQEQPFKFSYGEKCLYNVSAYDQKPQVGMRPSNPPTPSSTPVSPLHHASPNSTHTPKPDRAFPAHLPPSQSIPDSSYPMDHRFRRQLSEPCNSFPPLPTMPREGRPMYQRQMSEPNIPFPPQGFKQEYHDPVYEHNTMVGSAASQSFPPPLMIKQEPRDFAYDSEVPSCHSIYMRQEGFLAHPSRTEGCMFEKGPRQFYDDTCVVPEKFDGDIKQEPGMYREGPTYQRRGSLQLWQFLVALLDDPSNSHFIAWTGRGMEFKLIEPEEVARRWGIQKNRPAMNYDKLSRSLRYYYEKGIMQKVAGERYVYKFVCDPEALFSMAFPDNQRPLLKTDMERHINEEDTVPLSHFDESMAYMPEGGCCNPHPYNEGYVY
Sequence of ETV5 (P41161 whole entry): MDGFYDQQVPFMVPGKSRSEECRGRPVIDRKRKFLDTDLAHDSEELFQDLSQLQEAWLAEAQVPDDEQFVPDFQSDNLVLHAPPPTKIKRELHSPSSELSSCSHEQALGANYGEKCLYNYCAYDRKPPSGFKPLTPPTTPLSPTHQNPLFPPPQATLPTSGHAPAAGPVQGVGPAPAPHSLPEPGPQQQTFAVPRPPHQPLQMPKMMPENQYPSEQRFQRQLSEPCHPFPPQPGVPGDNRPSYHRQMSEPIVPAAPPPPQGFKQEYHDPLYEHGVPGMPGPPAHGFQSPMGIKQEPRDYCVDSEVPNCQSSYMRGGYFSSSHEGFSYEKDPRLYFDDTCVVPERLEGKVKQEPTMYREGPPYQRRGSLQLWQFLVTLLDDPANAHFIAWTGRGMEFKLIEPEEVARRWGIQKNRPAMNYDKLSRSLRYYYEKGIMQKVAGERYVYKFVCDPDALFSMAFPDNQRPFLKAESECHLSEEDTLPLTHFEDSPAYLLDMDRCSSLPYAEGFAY
Sequence of HSF1 (Q00613 whole entry): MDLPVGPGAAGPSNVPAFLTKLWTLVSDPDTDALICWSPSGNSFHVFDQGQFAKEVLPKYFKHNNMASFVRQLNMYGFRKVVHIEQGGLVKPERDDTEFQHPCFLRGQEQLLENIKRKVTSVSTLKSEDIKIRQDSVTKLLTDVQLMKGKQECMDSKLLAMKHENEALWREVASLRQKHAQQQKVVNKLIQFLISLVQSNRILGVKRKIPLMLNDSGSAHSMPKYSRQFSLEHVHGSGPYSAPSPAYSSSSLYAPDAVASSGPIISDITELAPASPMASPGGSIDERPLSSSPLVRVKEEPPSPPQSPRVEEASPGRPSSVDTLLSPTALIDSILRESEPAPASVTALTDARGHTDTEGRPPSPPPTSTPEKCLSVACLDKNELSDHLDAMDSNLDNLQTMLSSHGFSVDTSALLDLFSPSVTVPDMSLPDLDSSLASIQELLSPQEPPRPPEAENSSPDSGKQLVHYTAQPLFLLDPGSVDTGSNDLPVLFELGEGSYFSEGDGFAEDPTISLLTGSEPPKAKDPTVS
Sequence of ELF4 (Q99607 whole entry): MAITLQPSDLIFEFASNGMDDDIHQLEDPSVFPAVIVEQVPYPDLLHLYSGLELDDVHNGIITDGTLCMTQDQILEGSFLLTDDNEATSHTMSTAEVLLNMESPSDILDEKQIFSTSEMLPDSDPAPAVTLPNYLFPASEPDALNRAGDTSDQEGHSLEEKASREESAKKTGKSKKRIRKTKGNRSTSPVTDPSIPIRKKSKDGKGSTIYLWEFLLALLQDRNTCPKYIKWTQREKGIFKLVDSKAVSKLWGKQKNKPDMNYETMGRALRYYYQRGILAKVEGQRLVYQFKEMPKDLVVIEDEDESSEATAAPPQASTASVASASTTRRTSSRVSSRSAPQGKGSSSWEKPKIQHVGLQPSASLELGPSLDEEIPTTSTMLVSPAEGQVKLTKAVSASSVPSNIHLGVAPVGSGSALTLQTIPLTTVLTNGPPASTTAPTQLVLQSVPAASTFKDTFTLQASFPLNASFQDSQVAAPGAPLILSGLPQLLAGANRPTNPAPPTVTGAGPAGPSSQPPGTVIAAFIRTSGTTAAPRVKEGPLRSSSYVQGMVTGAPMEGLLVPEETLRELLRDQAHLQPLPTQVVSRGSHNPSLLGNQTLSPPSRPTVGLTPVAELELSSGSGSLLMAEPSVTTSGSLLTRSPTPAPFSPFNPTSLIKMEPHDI
Sequence of CRX (O43186 whole entry): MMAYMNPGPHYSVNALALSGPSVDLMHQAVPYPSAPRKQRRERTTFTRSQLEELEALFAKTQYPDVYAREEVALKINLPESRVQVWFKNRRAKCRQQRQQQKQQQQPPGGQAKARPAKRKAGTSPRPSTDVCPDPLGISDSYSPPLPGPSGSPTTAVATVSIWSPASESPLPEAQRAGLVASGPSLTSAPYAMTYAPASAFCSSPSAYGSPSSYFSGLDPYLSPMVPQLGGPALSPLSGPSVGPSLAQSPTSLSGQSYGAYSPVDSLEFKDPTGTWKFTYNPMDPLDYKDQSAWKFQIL

On to TTGGGG, for which the binding signal in assay [1] was 1.17 fold enrichment (6-mer frequency, TF over GST control); in assay [2], 1.24 fold enrichment (6-mer frequency, TF over GST control); in assay [3] it was 1.11 fold enrichment (6-mer frequency, TF over GST control); in assay [4] it was 1.21 fold enrichment (6-mer frequency, TF over GST control); in [5], 1.24 fold enrichment (6-mer frequency, TF over GST control); in assay [6], 1.34 fold enrichment (6-mer frequency, TF over GST control). Besides, the binding signal in assay [7] was 1.17 fold enrichment (6-mer frequency, TF over GST control); in assay [8], 1.24 fold enrichment (6-mer frequency, TF over GST control); in assay [9], 1.23 fold enrichment (6-mer frequency, TF over GST control); in assay [10], 1.38 fold enrichment (6-mer frequency, TF over GST control); in [11] it was 1.39 fold enrichment (6-mer frequency, TF over GST control); in [12], 1.3 fold enrichment (6-mer frequency, TF over GST control). Also, the binding signal in assay [13] is 1.25 fold enrichment (6-mer frequency, TF over GST control); in [14], 1.17 fold enrichment (6-mer frequency, TF over GST control); in assay [15] it was 1.12 fold enrichment (6-mer frequency, TF over GST control); in assay [16], 1.14 fold enrichment (6-mer frequency, TF over GST control); in [17] it was 1.13 fold enrichment (6-mer frequency, TF over GST control); in assay [18], 1.26 fold enrichment (6-mer frequency, TF over GST control).

The values are drawn from article PMC7862700, “An all-to-all approach to the identification of sequence-specific readers for epigenetic DNA modifications on cytosine”.
